Bioassay records as filed in PubChem.
HT1080 IDH1KD tx = toxicity to HT-1080 IDH1 knockdown cells (counter line) | Potency, µM (highest dose often 46.1 µM), for inactives: top-dose activity, negative = toxicity, usual class: cytotoxic | 360,000 tested, 2% active | HT-1080 IDH1 knockdown viability, ATP luminescence, 48 h | AID 686971;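 also: potency is read from the fitted curve at half-maximal effect; 0% = DMSO wells and -100% = cell-free medium wells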
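Cytotoxicity counter-line: IDH1KD HT-1080, 48 h, CellTiter-Glo. Curves classed by r2, magnitude and activity.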
IL1B secr inh = inflammasome signaling inhibition, IL-1 beta readout; activity change, % at 57.5 µM; 360,000 tested, 4.7% active; THP-1 LPS/ATP IL-1B secretion, AlphaLISA, 16 h; hits give low values; in the data active = activity change below about -50%; inconclusive = mostly about -30% to -49%
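Secreted IL-1B measured by AlphaLISA bead assay after 16 h compound exposure of THP-1 cells; compounds (final up to 57.5 uM) added 1 h before LPS (250 ng/mL) and ATP (1.25 mM) stimulation; lower signal means less secretion.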
DT40 TDP1 CPT = growth inhibition of DT40 Tdp1-/-;hTDP1 cells with camptothecin (screen for TDP1 inhibitors) | chicken DT40 Tdp1-/-;hTDP1 cells + 20 nM CPT, ATP luminescence, 48 h | Potency, µM (doses to about 46.2 µM), for the others: at the top dose activity change, negative = growth inhibition, hits mostly inhibitors | 420,000 tested, 12% active | AID 686979; also: potency is read from the fitted curve at half-maximal effect; nearly all actives have a fitted effect of over 55% in size
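Chicken DT40 Tdp1-/- cells complemented with human TDP1, 400 cells/well, exposed to compounds plus 20 nM camptothecin for at least 48 h at 37 C; viability read as ATP content by CellTiter-Glo luminescence.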
TDP1 cell noCPT = qHTS for Inhibitors of human tyrosyl-DNA phosphodiesterase 1 (TDP1): qHTS in cells in absence of CPT | DT40 Tdp1-/- hTDP1 cells, no CPT, ATP luminescence, 48 h | Potency, µM (highest dose often 46.2 µM), inactives show at the top dose activity change, negative = growth inhibition, most hits filed as inhibitors | 420,000 tested, 15% active; also: potency is read from the fitted curve at half-maximal effect; nearly all actives have a fitted effect of over 55% in size
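Growth kinetics read by CellTiter-Glo luminescence after ≥48 hr at 37 °C. Cells: DT40 Tdp1-/- stably carrying human TDP1, 400 per well, compound exposure in the absence of CPT (DMSO vehicle).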
HT1080NT lethal = kills 2HG-producing HT-1080-NT fibrosarcoma cells; HT-1080-NT fibrosarcoma viability, CellTiter-Glo ATP luminescence, 48 h; Potency, µM (top dose mostly 46.1 µM), without a hit: at the highest dose activity, negative = less viability, actives largely listed as cytotoxic; 360,000 tested, 1.6% active;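 also: NT is the 2HG producing partner of a matched IDH1 knockdown line; potency is read from the fitted curve at half-maximal effect; 0% = DMSO-treated cells and -100% = media-only wells without cells; nearly all actives have a fitted effect of over 55% in size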
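Viability by CellTiter-Glo luminescence after 48 h compound exposure at 37C of HT-1080-NT cells (750/well, RPMI, 5% FBS). % activity scaled between DMSO wells and medium-only wells, then curve-fitted and categorized by curve class.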
Numbers without * were called inactive; [ ] = dose if it differs, or a comment. Hits are enriched below; roughly 19% of the tested compounds scored in any of these assays. Unless noted, calls follow the shape of the dose curve; as a rule, active = well fitted curve in the direction sought with a large enough effect; inconclusive = small, poorly fitted or top-dose-only effect, or another doubt; inactive = no such curve, though single readings can be large; an effect the other way counts as inactive or inconclusive. Unless noted, % is scaled to controls: 0 for no effect and ±100 for the full control effect.

Results for N#CC1=C(N)N(c2ccccc2)C(c2cccc([N+](=O)[O-])c2)C1(C#N)C#N (configuration not stated) ?
HT1080 IDH1KD tx: -3.0%; IL1B secr inh: -21.5; DT40 TDP1 CPT: inconclusive; TDP1 cell noCPT: 16.4µM*; HT1080NT lethal: -1.2%

How did CCOc1ccccc1CNC(=O)C(C)n1nc(C)c2c(C)n(-c3ccccc3)nc2c1=O (configuration not stated) do in these assays?
HT1080 IDH1KD tx: -20.7%; IL1B secr inh: -3.4; DT40 TDP1 CPT: 23.1µM*; TDP1 cell noCPT: inconclusive; HT1080NT lethal: -23.6%

Results for Cc1cc(C(=O)CN2C(=O)C3CC=CCC3C2=O)c(C)n1-c1ccccc1 (configuration not stated) ?
HT1080 IDH1KD tx: -12.5%; IL1B secr inh: 0.5; DT40 TDP1 CPT: 23.1µM*; TDP1 cell noCPT: 23.1µM*; HT1080NT lethal: -8.1%

How did Cc1cccc(N2CCN(C(=O)c3ccc(Cl)c(NC4=NC5CS(=O)(=O)CC5S4)c3)CC2C)c1 (configuration not stated) do in these assays?
HT1080 IDH1KD tx: -5.9%; IL1B secr inh: 6.6; DT40 TDP1 CPT: inconclusive; TDP1 cell noCPT: inconclusive; HT1080NT lethal: -1.3%

Results for CC(C)NC(=O)c1csc([C@@H]2O[C@H](CO)[C@H](O)[C@H](O)[C@H]2O)n1 ?
HT1080 IDH1KD tx: 7.4%; IL1B secr inh: 13.4; DT40 TDP1 CPT: 6.4%; TDP1 cell noCPT: 11.9%; HT1080NT lethal: 13.5%

How did COc1ccc(-c2csc(C(NC(C)=O)c3cccc(F)c3)n2)cn1 (configuration not stated) do in these assays?
HT1080 IDH1KD tx: 28.6%; IL1B secr inh: -16.1; DT40 TDP1 CPT: 14.6µM*; TDP1 cell noCPT: inconclusive; HT1080NT lethal: 19.1%

What do the screens show for `CN(C)/C=N/c1c(C#N)cnn1-c1ccccc1`?
HT1080 IDH1KD tx: 5.8%; IL1B secr inh: 13.9; DT40 TDP1 CPT: -1.8%; TDP1 cell noCPT: -20.1%; HT1080NT lethal: -0.3%

How did Cc1ccc(-c2nc(C3CCN(S(C)(=O)=O)CC3)no2)cc1 do in these assays?
HT1080 IDH1KD tx: 5.1%; IL1B secr inh: -2.1; DT40 TDP1 CPT: -26.9%; TDP1 cell noCPT: -24.7%; HT1080NT lethal: -3.3%

How did Cc1nn(Cc2c(Cl)cccc2Cl)c(C)c1NC(=O)c1cc(C(C)C)on1 do in these assays?
HT1080 IDH1KD tx: 23.1µM*; IL1B secr inh: 21.3; DT40 TDP1 CPT: 18.4µM*; TDP1 cell noCPT: 20.6µM*; HT1080NT lethal: inconclusive

What do the screens show for `COc1ccccc1C1CN(Cc2cn(C)nc2C)Cc2ccccc2O1` (configuration not stated)?
DT40 TDP1 CPT: 12.3%[9.04 µM]; TDP1 cell noCPT: -28.3%

Results for C[C@@H]1CN([C@@H](C)CO)C(=O)CCCn2nncc2CO[C@@H]1CN(C)C(=O)Nc1ccc(C(F)(F)F)cc1 ?
HT1080 IDH1KD tx: 14.0%; IL1B secr inh: 27.9; DT40 TDP1 CPT: -7.1%; TDP1 cell noCPT: -16.8%; HT1080NT lethal: 11.6%

How did O=C(C[C@@H]1C[C@@H]2c3cc(NS(=O)(=O)c4ccc(F)cc4)ccc3O[C@@H]2[C@@H](CO)O1)NC1CCCCC1 do in these assays?
HT1080 IDH1KD tx: -3.3%; IL1B secr inh: -10.9; DT40 TDP1 CPT: inconclusive; TDP1 cell noCPT: 18.4µM*; HT1080NT lethal: -10.2%

What do the screens show for `CSc1nc2sc3c(c2c(=O)n1-c1ccccc1)CCC(C(C)(C)C)C3` (configuration not stated)?
DT40 TDP1 CPT: inconclusive; TDP1 cell noCPT: 0.92µM*

Results for CCN(CCCNC(=O)CCCOc1cc(=O)n(C)c2ccccc12)Cc1ccccc1 ?
HT1080 IDH1KD tx: 3.7%; IL1B secr inh: 17.4; DT40 TDP1 CPT: -19.2%; TDP1 cell noCPT: inconclusive; HT1080NT lethal: -16.8%

Results for Cc1ccc(NC(=O)CN2C(=O)COc3ccc(S(=O)(=O)N4CCCCC4)cc32)cc1N(C)C ?
DT40 TDP1 CPT: 23.1µM*; TDP1 cell noCPT: 20.6µM*

Results for Cc1ccc(C[n+]2cc(-c3ccc(Cl)cc3)n3c2CCC3)cc1 ?
HT1080 IDH1KD tx: -19.4%; IL1B secr inh: -92.5*; DT40 TDP1 CPT: 5.17µM*; TDP1 cell noCPT: 2.31µM*; HT1080NT lethal: -23.0%

What do the screens show for `CC(C)N(C(=O)[C@H]1C[C@H](CC(=O)NCc2cccc(C(F)(F)F)c2)C(=O)N2CCc3c([nH]c4cc(CCC(=O)N(C)C)ccc34)[C@]12C)C(C)C`?
HT1080 IDH1KD tx: 2.6%; IL1B secr inh: -66.9*; DT40 TDP1 CPT: inconclusive; TDP1 cell noCPT: inconclusive; HT1080NT lethal: -3.5%

Results for CCc1ccc(N2C=C(C(=O)OC)C(c3cccc4ccccc34)C(C#N)=C2N)cc1 (configuration not stated) ?
HT1080 IDH1KD tx: inconclusive; IL1B secr inh: -9.7; DT40 TDP1 CPT: 13µM*; TDP1 cell noCPT: 8.2µM*; HT1080NT lethal: inconclusive

What do the screens show for `Cc1cc(S(=O)(=O)Nc2ccc3ccccc3c2)c(C)s1`?
HT1080 IDH1KD tx: 14.1µM*; IL1B secr inh: 27.8; DT40 TDP1 CPT: 10µM*; TDP1 cell noCPT: 11.2µM*; HT1080NT lethal: 12.6µM*

How did O=C(NCC1CCN(c2ccc(S(=O)(=O)N3CCOCC3)cc2)CC1)c1ccc(Cl)cc1 do in these assays?
HT1080 IDH1KD tx: -12.0%; IL1B secr inh: -75.0*; DT40 TDP1 CPT: 14.6µM*; TDP1 cell noCPT: 13µM*; HT1080NT lethal: -15.1%

Results for CCCOC(=O)c1ccc(Oc2cn[nH]c2-c2ccc(OCC)cc2O)cc1 ?
HT1080 IDH1KD tx: inconclusive; IL1B secr inh: -74.9*; DT40 TDP1 CPT: inconclusive; TDP1 cell noCPT: inconclusive; HT1080NT lethal: inconclusive

Results for CCOC(=O)N1CCN(C(=S)NC(=O)c2ccc(Br)cc2)CC1 ?
HT1080 IDH1KD tx: -15.3%; IL1B secr inh: inconclusive; DT40 TDP1 CPT: inconclusive; TDP1 cell noCPT: 13µM*; HT1080NT lethal: -4.6%

What do the screens show for `Cc1cc(OCC(=O)Nc2cccc(S(=O)(=O)NC3=NCCCCC3)c2)ccc1Cl`?
HT1080 IDH1KD tx: -1.9%; IL1B secr inh: inconclusive; DT40 TDP1 CPT: inconclusive; TDP1 cell noCPT: 2.59µM*; HT1080NT lethal: -6.4%

Results for O=c1oc2cc(O)ccc2c2oc3cc(O)ccc3c12 ?
HT1080 IDH1KD tx: -21.0%; IL1B secr inh: 9.9; DT40 TDP1 CPT: inconclusive; TDP1 cell noCPT: 23.1µM*; HT1080NT lethal: -10.3%

What do the screens show for `COc1cc(NCC(=O)Nc2cccc(S(=O)(=O)N3CCCCC3)c2)cc(OC)c1OC`?
HT1080 IDH1KD tx: -0.3%; IL1B secr inh: -26.4; DT40 TDP1 CPT: -18.5%; TDP1 cell noCPT: -0.8%; HT1080NT lethal: -3.4%

Results for CSCC[C@H](NS(=O)(=O)c1ccc(C)cc1)C(=O)N1CCC(C(=O)N[C@@H](C)C(=O)O)CC1 ?
HT1080 IDH1KD tx: 8.2%; IL1B secr inh: 16.6; DT40 TDP1 CPT: -15.9%; TDP1 cell noCPT: -2.2%; HT1080NT lethal: 0.4%

Results for O=C(CCC(=O)N1CC2CCCN2c2ccccc21)NCc1cccc(Cl)c1 (configuration not stated) ?
DT40 TDP1 CPT: 14.6µM*; TDP1 cell noCPT: 7.31µM*
